According to the supplement of paper PMC8728848:
Many of the other results were omitted from the sample, so the strongest signals are more common in it than they were.

How the values were obtained:
Assay in all cases: glycan array binding signal (z-score within array); higher = stronger binding
Settings in all cases: glycan notation: IUPAC condensed, linker removed
[1] = molecular target: Fuc(a1-2)Gal(b1-3)GalNAc(b1-3)Gal
Procedure, shortened: (§1)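 The binding signal is a Z-score computed within each array. Data were drawn from 3228 arrays in the Consortium for Functional Glycomics database, restricted to those with a known protein sequence. Scores were averaged over arrays of the same protein sequence at different concentrations or buffers, and over linkers, and negative values can be taken as non-binding.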

[2] = molecular target: Fuc(a1-2)Gal(b1-3)GlcNAc(b1-3)GalNAc
Procedure, shortened: as §1

[3] = molecular target: Fuc(a1-2)Gal(b1-4)GlcNAc(b1-3)Gal(b1-4)GlcNAc(b1-2)Man(a1-3)[Fuc(a1-2)Gal(b1-4)GlcNAc(b1-3)Gal(b1-4)GlcNAc(b1-2)Man(a1-6)]Man(b1-4)GlcNAc(b1-4)GlcNAc
Procedure, shortened: as §1

[4] = molecular target: Fuc(a1-2)Gal(b1-4)GlcNAc(b1-3)[Fuc(a1-3)[Gal(b1-4)]GlcNAc(b1-6)]Gal(b1-4)Glc
Procedure, shortened: as §1

[5] = molecular target: Fuc(a1-2)[Gal(a1-3)]Gal(b1-4)Glc
Procedure, shortened: as §1

[6] = molecular target: Fuc(a1-2)[Gal(a1-3)]Gal(b1-4)GlcNAc
Procedure, shortened: as §1

[7] = molecular target: Fuc(a1-2)[GalNAc(a1-3)]Gal(b1-4)GlcNAc(b1-6)GalNAc
Procedure, shortened: as §1

[8] = molecular target: Fuc(a1-2)[GalNAc(b1-3)]Gal
Procedure, shortened: as §1

[9] = molecular target: Fuc(a1-3)[GalNAc(b1-4)]GlcNAc
Procedure, shortened: as §1

[10] = molecular target: Gal(a1-6)Glc
Procedure, shortened: as §1

[11] = molecular target: Gal(b1-2)Gal
Procedure, shortened: as §1

[12] = molecular target: Gal(b1-3)GlcNAc(b1-3)Gal(b1-4)Glc
Procedure, shortened: as §1

[13] = molecular target: Gal(b1-3)GlcNAc(b1-3)Gal(b1-4)GlcNAc(b1-3)Gal(b1-4)GlcNAc(b1-2)[Gal(b1-3)GlcNAc(b1-3)Gal(b1-4)GlcNAc(b1-3)Gal(b1-4)GlcNAc(b1-6)]Man(a1-6)[Gal(b1-3)GlcNAc(b1-3)Gal(b1-4)GlcNAc(b1-3)Gal(b1-4)GlcNAc(b1-2)Man(a1-3)]Man(b1-4)GlcNAc(b1-4)[Fuc(a1-6)]GlcNAc
Procedure, shortened: as §1

[14] = molecular target: Gal(b1-3)GlcNAc(b1-3)Gal(b1-4)[Fuc(a1-3)]GlcNAc
Procedure, shortened: as §1

[15] = molecular target: Gal(b1-3)GlcNAc(b1-3)GalNAc
Procedure, shortened: as §1

[16] = molecular target: Gal(b1-3)[Neu5Ac(a2-6)]GalNAc
Procedure, shortened: as §1

[17] = molecular target: Gal(b1-3)[Neu5Ac(b2-6)]GalNAc
Procedure, shortened: as §1

[18] = molecular target: Gal(b1-4)GlcNAc(b1-2)Man(a1-3)Man(b1-4)GlcNAc(b1-4)GlcNAc
Procedure, shortened: as §1

[19] = molecular target: Gal(b1-4)GlcNAc(b1-2)Man(a1-6)Man(b1-4)GlcNAc(b1-4)GlcNAc
Procedure, shortened: as §1

[20] = molecular target: Gal(b1-4)GlcNAc(b1-2)[Gal(b1-4)GlcNAc(b1-4)]Man(a1-3)[Gal(b1-4)GlcNAc(b1-2)[Gal(b1-4)GlcNAc(b1-6)]Man(a1-6)]Man(b1-4)GlcNAc(b1-4)GlcNAc
Procedure, shortened: as §1

[21] = molecular target: Gal(b1-4)GlcNAc(b1-3)Gal(b1-4)GlcNAc(b1-2)Man(a1-3)[Gal(b1-4)GlcNAc(b1-3)Gal(b1-4)GlcNAc(b1-2)Man(a1-6)]Man(b1-4)GlcNAc(b1-4)GlcNAc
Procedure, shortened: as §1

[22] = molecular target: Gal(b1-4)GlcNAc(b1-3)Gal(b1-4)GlcNAc(b1-2)[Gal(b1-4)GlcNAc(b1-3)Gal(b1-4)GlcNAc(b1-6)]Man(a1-6)[Gal(b1-4)GlcNAc(b1-3)Gal(b1-4)GlcNAc(b1-2)Man(a1-3)]Man(b1-4)GlcNAc(b1-4)GlcNAc
Procedure, shortened: as §1

[23] = molecular target: Gal(b1-4)GlcNAc(b1-3)Gal(b1-4)GlcNAc(b1-3)Gal(b1-4)GlcNAc(b1-2)Man(a1-3)[Gal(b1-4)GlcNAc(b1-3)Gal(b1-4)GlcNAc(b1-3)Gal(b1-4)GlcNAc(b1-2)Man(a1-6)]Man(b1-4)GlcNAc(b1-4)[Fuc(a1-6)]GlcNAc
Procedure, shortened: as §1

[24] = molecular target: Gal(b1-4)GlcNAc(b1-3)Gal(b1-4)GlcNAc(b1-3)[Gal(b1-4)GlcNAc(b1-3)Gal(b1-4)GlcNAc(b1-6)]GalNAc
Procedure, shortened: as §1

[25] = molecular target: Gal(b1-4)GlcNAc(b1-3)[Fuc(a1-3)GlcNAc(b1-6)]Gal(b1-4)Glc
Procedure, shortened: as §1

[26] = molecular target: Gal(b1-4)GlcNAc(b1-6)[Gal(b1-3)]GalNAc
Procedure, shortened: as §1

[27] = molecular target: Gal3S(b1-4)Glc
Procedure, shortened: as §1

[28] = molecular target: Gal3S(b1-4)[Fuc(a1-3)]Glc6S
Procedure, shortened: as §1

[29] = molecular target: Gal3S(b1-4)[Fuc(a1-3)]GlcNAc6S
Procedure, shortened: as §1

[30] = molecular target: Gal3S6S(b1-4)GlcNAc
Procedure, shortened: as §1

[31] = molecular target: Gal3S6S(b1-4)GlcNAc6S
Procedure, shortened: as §1

[32] = molecular target: GalNAc(b1-3)Gal(a1-4)Gal(b1-4)GlcNAc
Procedure, shortened: as §1

[33] = molecular target: GalNAc(b1-4)GlcNAc
Procedure, shortened: as §1

[34] = molecular target: GlcNAc(a1-4)Gal(b1-4)GlcNAc
Procedure, shortened: as §1

[35] = molecular target: GlcNAc(b1-2)[GlcNAc(b1-6)]Man(a1-6)[GlcNAc(b1-4)][GlcNAc(b1-2)Man(a1-3)]Man(b1-4)GlcNAc(b1-4)GlcNAc
Procedure, shortened: as §1

[36] = molecular target: GlcNAc(b1-3)[GlcNAc(b1-4)][GlcNAc(b1-6)]GlcNAc
Procedure, shortened: as §1

[37] = molecular target: GlcNAc(b1-4)GlcNAc
Procedure, shortened: as §1

[38] = molecular target: GlcNAc(b1-4)GlcNAc(b1-4)GlcNAc(b1-4)GlcNAc(b1-4)GlcNAc(b1-4)GlcNAc
Procedure, shortened: as §1

[39] = molecular target: Man(b1-4)GlcNAc
Procedure, shortened: as §1

[40] = molecular target: Neu5Ac(a2-3)Gal(b1-3)GlcNAc(b1-2)Man
Procedure, shortened: as §1

[41] = molecular target: Neu5Ac(a2-3)Gal(b1-3)GlcNAc(b1-4)Gal(b1-4)Glc
Procedure, shortened: as §1

[42] = molecular target: Neu5Ac(a2-3)Gal(b1-3)[Fuc(a1-4)]GlcNAc
Procedure, shortened: as §1

[43] = molecular target: Neu5Ac(a2-3)Gal(b1-3)[Neu5Ac(a2-6)]GlcNAc(b1-3)[Fuc(a1-3)[Gal(b1-4)]GlcNAc(b1-6)]Gal(b1-4)Glc
Procedure, shortened: as §1

[44] = molecular target: Neu5Ac(a2-3)Gal(b1-4)GlcNAc(b1-2)[Neu5Ac(a2-3)Gal(b1-4)GlcNAc(b1-4)]Man(a1-3)[GlcNAc(b1-4)][Neu5Ac(a2-3)Gal(b1-4)GlcNAc(b1-2)[Neu5Ac(a2-3)Gal(b1-4)GlcNAc(b1-6)]Man(a1-6)]Man(b1-4)GlcNAc(b1-4)GlcNAc
Procedure, shortened: as §1

[45] = molecular target: Neu5Ac(a2-3)Gal(b1-4)[Fuc(a1-3)]GlcNAc(b1-2)Man
Procedure, shortened: as §1

[46] = molecular target: Neu5Ac(a2-6)Gal(b1-4)GlcNAc(b1-2)Man(a1-3)[Gal(b1-4)GlcNAc(b1-2)Man(a1-6)]Man(b1-4)GlcNAc(b1-4)GlcNAc
Procedure, shortened: as §1

[47] = molecular target: Neu5Ac(a2-6)Gal(b1-4)GlcNAc(b1-3)Gal(b1-4)GlcNAc(b1-3)Gal(b1-4)GlcNAc(b1-2)Man(a1-3)[Neu5Ac(a2-6)Gal(b1-4)GlcNAc(b1-3)Gal(b1-4)GlcNAc(b1-3)Gal(b1-4)GlcNAc(b1-2)Man(a1-6)]GalNAc
Procedure, shortened: as §1

[48] = molecular target: Neu5Ac(a2-6)Gal(b1-4)GlcNAc(b1-3)Gal(b1-4)GlcNAc(b1-3)GalNAc
Procedure, shortened: as §1

[49] = molecular target: Neu5Ac(b2-6)GalNAc
Procedure, shortened: as §1

[50] = molecular target: Neu5Gc(a2-3)Gal(b1-4)Glc
Procedure, shortened: as §1

[51] = molecular target: Neu5Gc(a2-3)Gal(b1-4)GlcNAc
Procedure, shortened: as §1

[52] = molecular target: Neu5Gc(b2-6)Gal(b1-4)GlcNAc
Procedure, shortened: as §1

B1: SynCAM (Mus musculus) (protein)
chain: MASAVLPSGSQCAAAAAVAAAAAPPGLRLRLLLLLLSAAALIPTGDGQNLFTKDVTVIEGEVATISCQVNKSDDSVIQLLNPNRQTIYFRDFRPLKDSRFQLLNFSSSELKVSLTNVSISDEGRYFCQLYTDPPQESYTTITVLVPPRNLMIDIQKDTAVEGEEIEVNCTAMASKPATTIRWFKGNKELKGKSEVEEWSDMYTVTSQLMLKVHKEDDGVPVICQVEHPAVTGNLQTQRYLEVQYKPQVHIQMTYPLQGLTREGDAFELTCEAIGKPQPVMVTWVRVDDEMPQHAVLSGPNLFINNLNKTDNGTYRCEASNIVGKAHSDYMLYVYDPPTTIPPP
glycan array binding signal (z-score) [1]: 0.178 | glycan array binding signal (z-score) [2]: 0.316 | glycan array binding signal (z-score) [3]: 0.696 | glycan array binding signal (z-score) [4]: -0.893 | glycan array binding signal (z-score) [5]: -0.671 | glycan array binding signal (z-score) [6]: -1.34 | glycan array binding signal (z-score) [7]: -0.149 | glycan array binding signal (z-score) [8]: 0.423 | glycan array binding signal (z-score) [9]: 2.63 | glycan array binding signal (z-score) [10]: -0.988 | glycan array binding signal (z-score) [11]: 0.521 | glycan array binding signal (z-score) [12]: 0.308 | glycan array binding signal (z-score) [13]: 2.43 | glycan array binding signal (z-score) [14]: -1.13 | glycan array binding signal (z-score) [15]: 0.053 | glycan array binding signal (z-score) [16]: -0.488 | glycan array binding signal (z-score) [17]: -0.562 | glycan array binding signal (z-score) [18]: -1.2 | glycan array binding signal (z-score) [19]: -0.469 | glycan array binding signal (z-score) [20]: -0.042 | glycan array binding signal (z-score) [21]: 2.96 | glycan array binding signal (z-score) [22]: 0.285 | glycan array binding signal (z-score) [23]: 1.48 | glycan array binding signal (z-score) [24]: 0.945 | glycan array binding signal (z-score) [25]: 0.097 | glycan array binding signal (z-score) [26]: -0.072 | glycan array binding signal (z-score) [27]: 1.95 | glycan array binding signal (z-score) [28]: 3.97 | glycan array binding signal (z-score) [29]: 1.22 | glycan array binding signal (z-score) [30]: 2.56 | glycan array binding signal (z-score) [31]: 2.69 | glycan array binding signal (z-score) [32]: 2.45 | glycan array binding signal (z-score) [33]: 2.71 | glycan array binding signal (z-score) [34]: -1.14 | glycan array binding signal (z-score) [35]: -0.782 | glycan array binding signal (z-score) [36]: 2.58 | glycan array binding signal (z-score) [37]: -1.17 | glycan array binding signal (z-score) [38]: 0.16 | glycan array binding signal (z-score) [39]: -0.306 | glycan array binding signal (z-score) [40]: -0.517 | glycan array binding signal (z-score) [41]: -0.756 | glycan array binding signal (z-score) [42]: 0.283 | glycan array binding signal (z-score) [43]: -0.498 | glycan array binding signal (z-score) [44]: 0.594 | glycan array binding signal (z-score) [45]: 3.11 | glycan array binding signal (z-score) [46]: -0.518 | glycan array binding signal (z-score) [47]: 2.42 | glycan array binding signal (z-score) [48]: -0.464 | glycan array binding signal (z-score) [49]: -0.413 | glycan array binding signal (z-score) [50]: -0.801 | glycan array binding signal (z-score) [51]: -0.921 | glycan array binding signal (z-score) [52]: 0.145
